Article PMC7862700, “An all-to-all approach to the identification of sequence-specific readers for epigenetic DNA modifications on cytosine”

How the values were obtained:
Experiment in all cases: DAPPL (digital affinity profiling via proximity ligation, sequencing); 10 mM Tris-HCl pH 7.5, 50 mM NaCl, 1 mM DTT, 4% glycerol, room temperature, 30 min; GST-TFs on glutathione beads, 16-mer random dsDNA library, 0.1% formaldehyde crosslink after washing; high values mean tight binding
[1] = biological target: T1, FEV (Homo sapiens, UniProt Q99581 1-238); details: protein: recombinant; tags: N-terminal GST; dsDNA, one strand shown
T1 sequence: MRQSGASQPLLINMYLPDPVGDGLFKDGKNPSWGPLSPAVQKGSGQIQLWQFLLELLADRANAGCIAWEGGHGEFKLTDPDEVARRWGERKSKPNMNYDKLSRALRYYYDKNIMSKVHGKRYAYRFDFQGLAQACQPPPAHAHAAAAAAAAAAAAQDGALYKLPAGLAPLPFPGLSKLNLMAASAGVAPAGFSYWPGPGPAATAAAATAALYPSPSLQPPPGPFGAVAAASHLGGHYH
Outline: (§1)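 Beads coated with glutathione captured GST-fused human transcription factors that had been expressed in yeast, and the factors were then given DNA barcodes and pooled with a tag-only sample. The pools were incubated with 200 nmole of a random double-stranded 16-mer DNA library in Tris/NaCl/DTT/glycerol buffer for 30 min at room temperature, washed, crosslinked with 0.1% formaldehyde and proximity-ligated with BsaI/T4 ligase at 37 °C for 1 h. PCR amplification and Illumina NextSeq500 sequencing came last. Binding signal is each hexamer's read frequency for a factor divided by its frequency for the tag-only sample.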

[2] = biological target: ETV5 (Homo sapiens, UniProt P41161 1-510); details: protein: recombinant; tags: N-terminal GST; dsDNA, one strand shown
Outline: as §1

[3] = biological target: HSF1 (Homo sapiens, UniProt Q00613 1-529); details: protein: recombinant; tags: N-terminal GST; chain copies: 3; dsDNA, one strand shown
Outline: as §1

[4] = biological target: T2, SPIC (Homo sapiens, UniProt Q8N5J4 1-248); details: protein: recombinant; tags: N-terminal GST; dsDNA, one strand shown
T2 sequence: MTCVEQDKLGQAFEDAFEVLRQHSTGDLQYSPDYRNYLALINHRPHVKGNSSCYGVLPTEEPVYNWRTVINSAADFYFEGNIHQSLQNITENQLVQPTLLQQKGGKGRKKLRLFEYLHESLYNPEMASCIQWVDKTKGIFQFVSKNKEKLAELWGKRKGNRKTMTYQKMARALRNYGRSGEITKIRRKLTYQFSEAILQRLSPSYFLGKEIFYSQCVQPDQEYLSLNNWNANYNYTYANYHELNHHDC
Outline: as §1

[5] = biological target: ELF4 (Homo sapiens, UniProt Q99607 1-663); details: protein: recombinant; tags: N-terminal GST; dsDNA, one strand shown
Outline: as §1

[6] = biological target: T3, ELK4 (Homo sapiens, UniProt P28324-2 1-405); details: protein: recombinant; tags: N-terminal GST; dsDNA, one strand shown
T3 sequence: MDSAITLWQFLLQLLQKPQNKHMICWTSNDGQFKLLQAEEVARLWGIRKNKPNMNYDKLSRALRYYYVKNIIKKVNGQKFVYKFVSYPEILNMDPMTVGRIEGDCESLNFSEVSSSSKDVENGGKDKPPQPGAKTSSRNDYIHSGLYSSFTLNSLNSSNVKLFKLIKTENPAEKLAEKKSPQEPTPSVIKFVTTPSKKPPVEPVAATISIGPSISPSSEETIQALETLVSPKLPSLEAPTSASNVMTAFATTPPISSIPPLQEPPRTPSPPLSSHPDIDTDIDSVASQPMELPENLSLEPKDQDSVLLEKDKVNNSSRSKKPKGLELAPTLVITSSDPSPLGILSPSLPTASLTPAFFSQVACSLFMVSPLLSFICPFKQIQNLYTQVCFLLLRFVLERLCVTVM
Outline: as §1

[7] = biological target: T4, ETV2 (Homo sapiens, UniProt O00321 1-342); details: protein: recombinant; tags: N-terminal GST; dsDNA, one strand shown
T4 sequence: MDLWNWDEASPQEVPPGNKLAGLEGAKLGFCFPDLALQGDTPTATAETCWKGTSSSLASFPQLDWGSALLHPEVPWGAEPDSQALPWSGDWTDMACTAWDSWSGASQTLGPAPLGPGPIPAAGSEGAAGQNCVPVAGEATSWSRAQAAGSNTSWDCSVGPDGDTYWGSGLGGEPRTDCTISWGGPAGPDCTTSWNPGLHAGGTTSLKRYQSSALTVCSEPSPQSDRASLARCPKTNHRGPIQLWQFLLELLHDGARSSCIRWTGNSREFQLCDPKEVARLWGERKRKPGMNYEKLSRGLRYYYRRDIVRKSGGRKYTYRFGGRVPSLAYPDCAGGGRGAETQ
Outline: as §1

[8] = biological target: T5, ELF3 (Homo sapiens, UniProt P78545 1-371); details: protein: recombinant; tags: N-terminal GST; dsDNA, one strand shown
T5 sequence: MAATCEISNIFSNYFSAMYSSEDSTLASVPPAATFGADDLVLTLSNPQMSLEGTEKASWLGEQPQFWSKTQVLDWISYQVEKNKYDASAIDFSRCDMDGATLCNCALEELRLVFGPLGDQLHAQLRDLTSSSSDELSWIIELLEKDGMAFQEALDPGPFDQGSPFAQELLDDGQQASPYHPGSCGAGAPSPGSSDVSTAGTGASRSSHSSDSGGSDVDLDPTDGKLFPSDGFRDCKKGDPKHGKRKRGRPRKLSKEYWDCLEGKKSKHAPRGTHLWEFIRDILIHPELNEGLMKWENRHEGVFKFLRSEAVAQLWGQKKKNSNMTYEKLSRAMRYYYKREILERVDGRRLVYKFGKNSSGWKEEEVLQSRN
Outline: as §1

[9] = biological target: CRX (Homo sapiens, UniProt O43186 1-299); details: protein: recombinant; tags: N-terminal GST; dsDNA, one strand shown
Outline: as §1

[10] = biological target: ETV1 (Homo sapiens, UniProt P50549 1-477); details: protein: recombinant; tags: N-terminal GST; dsDNA, one strand shown
Outline: as §1

[11] = biological target: T6, ERF (Homo sapiens, UniProt P50548 1-548); details: protein: recombinant; tags: N-terminal GST; dsDNA, one strand shown
T6 sequence: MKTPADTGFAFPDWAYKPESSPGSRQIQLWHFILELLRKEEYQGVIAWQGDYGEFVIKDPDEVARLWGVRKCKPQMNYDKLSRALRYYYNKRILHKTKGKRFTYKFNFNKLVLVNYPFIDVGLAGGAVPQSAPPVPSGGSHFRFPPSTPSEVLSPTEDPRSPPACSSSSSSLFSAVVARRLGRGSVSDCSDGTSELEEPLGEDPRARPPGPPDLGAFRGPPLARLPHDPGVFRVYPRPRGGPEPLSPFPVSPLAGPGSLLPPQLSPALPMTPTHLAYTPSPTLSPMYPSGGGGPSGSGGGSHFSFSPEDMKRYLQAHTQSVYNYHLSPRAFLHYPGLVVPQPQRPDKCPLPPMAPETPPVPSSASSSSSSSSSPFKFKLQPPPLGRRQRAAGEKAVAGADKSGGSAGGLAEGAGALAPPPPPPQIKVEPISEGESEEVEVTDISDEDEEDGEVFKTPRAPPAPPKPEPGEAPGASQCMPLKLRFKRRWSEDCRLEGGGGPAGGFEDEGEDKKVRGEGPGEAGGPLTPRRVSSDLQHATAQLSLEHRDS
Outline: as §1

[12] = biological target: T7, ETV3L (Homo sapiens, UniProt Q6ZN32 1-361); details: protein: recombinant; tags: N-terminal GST; dsDNA, one strand shown
T7 sequence: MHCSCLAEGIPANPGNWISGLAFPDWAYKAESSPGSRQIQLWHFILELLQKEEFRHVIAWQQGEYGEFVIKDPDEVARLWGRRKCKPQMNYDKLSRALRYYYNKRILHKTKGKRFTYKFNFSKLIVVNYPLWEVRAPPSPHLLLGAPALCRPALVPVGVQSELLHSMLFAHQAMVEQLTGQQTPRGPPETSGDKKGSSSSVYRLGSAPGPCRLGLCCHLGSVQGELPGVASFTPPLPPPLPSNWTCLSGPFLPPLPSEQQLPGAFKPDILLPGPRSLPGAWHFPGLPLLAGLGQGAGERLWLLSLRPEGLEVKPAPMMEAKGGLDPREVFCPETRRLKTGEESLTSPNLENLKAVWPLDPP
Outline: as §1

[13] = biological target: T8, ETS2 (Homo sapiens, UniProt P15036 1-469); details: protein: recombinant; tags: N-terminal GST; dsDNA, one strand shown
T8 sequence: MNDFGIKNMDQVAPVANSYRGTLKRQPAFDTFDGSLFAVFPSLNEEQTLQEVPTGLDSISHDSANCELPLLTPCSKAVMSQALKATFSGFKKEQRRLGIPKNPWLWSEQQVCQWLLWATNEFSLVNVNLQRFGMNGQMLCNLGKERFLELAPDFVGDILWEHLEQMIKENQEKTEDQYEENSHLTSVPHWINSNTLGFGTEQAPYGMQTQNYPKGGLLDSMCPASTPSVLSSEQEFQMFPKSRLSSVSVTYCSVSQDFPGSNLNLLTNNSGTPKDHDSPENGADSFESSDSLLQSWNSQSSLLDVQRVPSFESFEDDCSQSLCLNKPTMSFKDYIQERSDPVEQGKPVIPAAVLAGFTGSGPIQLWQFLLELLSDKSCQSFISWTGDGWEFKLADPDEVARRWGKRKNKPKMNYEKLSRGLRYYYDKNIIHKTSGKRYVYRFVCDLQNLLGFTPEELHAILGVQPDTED
Outline: as §1

[14] = biological target: T9, SPDEF (Homo sapiens, UniProt O95238 1-335); details: protein: recombinant; tags: N-terminal GST; dsDNA, one strand shown
T9 sequence: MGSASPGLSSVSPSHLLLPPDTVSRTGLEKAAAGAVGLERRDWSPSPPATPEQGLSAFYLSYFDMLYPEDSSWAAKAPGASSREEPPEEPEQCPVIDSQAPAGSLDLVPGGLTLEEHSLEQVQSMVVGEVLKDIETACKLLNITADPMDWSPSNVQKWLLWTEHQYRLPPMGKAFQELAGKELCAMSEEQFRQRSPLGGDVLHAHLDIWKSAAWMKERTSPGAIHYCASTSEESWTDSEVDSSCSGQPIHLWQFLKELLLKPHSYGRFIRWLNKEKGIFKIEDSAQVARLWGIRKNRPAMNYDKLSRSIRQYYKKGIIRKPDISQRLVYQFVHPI
Outline: as §1

[15] = biological target: T10, ETV7 (Homo sapiens, UniProt Q9Y603 1-341); details: protein: recombinant; tags: N-terminal GST; dsDNA, one strand shown
T10 sequence: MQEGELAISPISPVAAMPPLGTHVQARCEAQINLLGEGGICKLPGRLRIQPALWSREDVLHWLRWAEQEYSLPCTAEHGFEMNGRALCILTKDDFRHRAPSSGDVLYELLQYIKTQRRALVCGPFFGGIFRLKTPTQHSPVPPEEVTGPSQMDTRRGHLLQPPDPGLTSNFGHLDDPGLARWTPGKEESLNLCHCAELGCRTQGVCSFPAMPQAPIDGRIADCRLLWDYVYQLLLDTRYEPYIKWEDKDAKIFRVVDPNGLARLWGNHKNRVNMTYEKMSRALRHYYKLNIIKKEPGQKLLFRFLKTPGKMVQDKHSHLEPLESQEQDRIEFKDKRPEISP
Outline: as §1

[16] = biological target: T11, ELF5 (Homo sapiens, UniProt Q9UKW6-2 1-255); details: protein: recombinant; tags: N-terminal GST; dsDNA, one strand shown
T11 sequence: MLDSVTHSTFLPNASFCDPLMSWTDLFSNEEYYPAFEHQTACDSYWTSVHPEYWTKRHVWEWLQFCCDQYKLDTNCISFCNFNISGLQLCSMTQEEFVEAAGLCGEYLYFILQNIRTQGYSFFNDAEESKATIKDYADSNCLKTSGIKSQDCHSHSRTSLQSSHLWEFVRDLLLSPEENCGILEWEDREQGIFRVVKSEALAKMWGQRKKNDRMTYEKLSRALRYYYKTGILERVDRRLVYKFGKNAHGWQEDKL
Outline: as §1

[17] = biological target: T12, ETV3 (Homo sapiens, UniProt P41162-2 1-143); details: protein: recombinant; tags: N-terminal GST; dsDNA, one strand shown
T12 sequence: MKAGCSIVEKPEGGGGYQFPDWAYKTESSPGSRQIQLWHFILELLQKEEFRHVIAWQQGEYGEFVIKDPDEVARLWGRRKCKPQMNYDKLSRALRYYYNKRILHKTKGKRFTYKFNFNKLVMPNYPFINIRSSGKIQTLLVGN
Outline: as §1

[18] = biological target: ETV6 (Homo sapiens, UniProt P41212 1-452); details: protein: recombinant; tags: N-terminal GST; dsDNA, one strand shown
Outline: as §1

ETV1, sequence (P50549 whole entry): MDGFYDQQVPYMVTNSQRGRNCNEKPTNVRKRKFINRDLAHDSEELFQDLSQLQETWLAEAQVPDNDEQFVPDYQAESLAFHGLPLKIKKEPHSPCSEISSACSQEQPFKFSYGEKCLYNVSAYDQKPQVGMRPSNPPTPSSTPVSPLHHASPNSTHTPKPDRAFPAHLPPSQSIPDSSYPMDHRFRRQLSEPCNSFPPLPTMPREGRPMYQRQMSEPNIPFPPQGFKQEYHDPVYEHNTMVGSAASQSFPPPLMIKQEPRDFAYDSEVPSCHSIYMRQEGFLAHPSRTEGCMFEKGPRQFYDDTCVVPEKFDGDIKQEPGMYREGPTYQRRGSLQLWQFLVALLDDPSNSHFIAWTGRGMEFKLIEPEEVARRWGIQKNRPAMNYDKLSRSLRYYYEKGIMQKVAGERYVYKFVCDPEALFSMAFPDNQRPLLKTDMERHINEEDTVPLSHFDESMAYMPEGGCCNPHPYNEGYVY
ETV5, sequence (P41161 whole entry): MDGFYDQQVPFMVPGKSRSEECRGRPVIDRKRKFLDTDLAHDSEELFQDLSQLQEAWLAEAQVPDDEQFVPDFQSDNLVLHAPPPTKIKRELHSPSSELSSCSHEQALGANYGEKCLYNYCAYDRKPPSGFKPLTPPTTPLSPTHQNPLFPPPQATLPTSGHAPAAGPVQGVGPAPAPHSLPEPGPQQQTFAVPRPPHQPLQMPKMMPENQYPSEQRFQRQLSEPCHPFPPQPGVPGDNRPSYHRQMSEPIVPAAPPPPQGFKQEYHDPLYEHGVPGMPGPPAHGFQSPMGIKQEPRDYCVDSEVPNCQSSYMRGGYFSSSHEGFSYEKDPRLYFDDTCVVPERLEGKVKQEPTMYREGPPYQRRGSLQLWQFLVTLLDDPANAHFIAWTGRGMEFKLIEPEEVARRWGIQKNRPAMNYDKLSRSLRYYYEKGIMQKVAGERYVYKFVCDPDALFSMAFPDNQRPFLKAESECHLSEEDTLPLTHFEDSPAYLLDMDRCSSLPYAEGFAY
CRX, sequence (O43186 whole entry): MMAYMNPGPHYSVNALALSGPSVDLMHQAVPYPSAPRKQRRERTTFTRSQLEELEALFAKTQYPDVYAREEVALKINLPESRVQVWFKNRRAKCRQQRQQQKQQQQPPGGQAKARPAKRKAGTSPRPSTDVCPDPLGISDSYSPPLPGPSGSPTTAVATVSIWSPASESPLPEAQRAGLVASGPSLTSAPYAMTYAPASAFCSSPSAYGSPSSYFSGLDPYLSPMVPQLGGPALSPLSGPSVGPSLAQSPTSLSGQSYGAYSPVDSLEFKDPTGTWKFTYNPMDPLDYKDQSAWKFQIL
HSF1, sequence (Q00613 whole entry): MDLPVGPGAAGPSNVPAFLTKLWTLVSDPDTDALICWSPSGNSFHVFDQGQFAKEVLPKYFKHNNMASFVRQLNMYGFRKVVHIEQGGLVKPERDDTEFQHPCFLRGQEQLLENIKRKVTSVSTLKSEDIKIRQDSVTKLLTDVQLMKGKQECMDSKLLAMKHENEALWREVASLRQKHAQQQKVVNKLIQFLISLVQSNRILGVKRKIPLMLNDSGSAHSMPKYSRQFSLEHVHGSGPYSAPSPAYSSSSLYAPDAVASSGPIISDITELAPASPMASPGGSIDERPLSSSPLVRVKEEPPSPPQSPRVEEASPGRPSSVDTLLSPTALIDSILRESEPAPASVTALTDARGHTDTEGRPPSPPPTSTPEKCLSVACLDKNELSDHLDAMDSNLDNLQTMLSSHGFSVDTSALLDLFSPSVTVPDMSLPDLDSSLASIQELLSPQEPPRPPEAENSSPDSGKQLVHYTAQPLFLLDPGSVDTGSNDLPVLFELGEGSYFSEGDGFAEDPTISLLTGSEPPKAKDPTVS
ELF4, sequence (Q99607 whole entry): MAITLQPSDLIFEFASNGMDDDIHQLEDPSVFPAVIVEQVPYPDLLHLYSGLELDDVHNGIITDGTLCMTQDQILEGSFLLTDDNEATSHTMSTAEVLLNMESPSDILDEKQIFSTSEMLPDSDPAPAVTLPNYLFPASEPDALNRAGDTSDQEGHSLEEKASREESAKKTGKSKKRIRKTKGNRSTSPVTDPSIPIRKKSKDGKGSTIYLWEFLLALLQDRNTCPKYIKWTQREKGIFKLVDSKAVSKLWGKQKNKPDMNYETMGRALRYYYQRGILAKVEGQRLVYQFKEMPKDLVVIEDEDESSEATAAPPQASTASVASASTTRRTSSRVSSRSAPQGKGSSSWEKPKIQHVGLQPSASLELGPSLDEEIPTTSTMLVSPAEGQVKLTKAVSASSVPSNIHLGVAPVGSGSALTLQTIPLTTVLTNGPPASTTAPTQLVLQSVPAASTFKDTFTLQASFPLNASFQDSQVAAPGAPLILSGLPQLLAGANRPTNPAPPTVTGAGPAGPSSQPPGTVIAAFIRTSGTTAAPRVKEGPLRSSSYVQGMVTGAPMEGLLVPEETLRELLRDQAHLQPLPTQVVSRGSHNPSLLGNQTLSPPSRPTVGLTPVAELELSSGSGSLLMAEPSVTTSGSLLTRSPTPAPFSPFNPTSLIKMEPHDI
ETV6, sequence (P41212 whole entry): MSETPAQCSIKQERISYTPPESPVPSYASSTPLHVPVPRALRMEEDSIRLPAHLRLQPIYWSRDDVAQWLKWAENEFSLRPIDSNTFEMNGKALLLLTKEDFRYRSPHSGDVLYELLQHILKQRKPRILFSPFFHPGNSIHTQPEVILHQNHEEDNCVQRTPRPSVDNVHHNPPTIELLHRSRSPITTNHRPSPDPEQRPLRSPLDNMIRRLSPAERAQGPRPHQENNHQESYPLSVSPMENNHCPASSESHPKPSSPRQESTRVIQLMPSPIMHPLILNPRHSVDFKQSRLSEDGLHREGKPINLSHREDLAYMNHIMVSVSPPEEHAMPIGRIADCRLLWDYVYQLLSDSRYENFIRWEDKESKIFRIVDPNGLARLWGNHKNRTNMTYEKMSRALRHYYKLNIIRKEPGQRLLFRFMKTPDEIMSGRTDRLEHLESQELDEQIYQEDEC

GGGTTT
binding signal [1]: 1.06 fold enrichment (6-mer frequency, TF over GST control) | binding signal [2]: 1.08 fold enrichment (6-mer frequency, TF over GST control) | binding signal [3]: 1.12 fold enrichment (6-mer frequency, TF over GST control) | binding signal [4]: 1.16 fold enrichment (6-mer frequency, TF over GST control) | binding signal [5]: 1.2 fold enrichment (6-mer frequency, TF over GST control) | binding signal [6]: 1.12 fold enrichment (6-mer frequency, TF over GST control) | binding signal [7]: 1.33 fold enrichment (6-mer frequency, TF over GST control) | binding signal [8]: 1.05 fold enrichment (6-mer frequency, TF over GST control) | binding signal [9]: 1.25 fold enrichment (6-mer frequency, TF over GST control) | binding signal [10]: 1.1 fold enrichment (6-mer frequency, TF over GST control) | binding signal [11]: 1.17 fold enrichment (6-mer frequency, TF over GST control) | binding signal [12]: 1.1 fold enrichment (6-mer frequency, TF over GST control) | binding signal [13]: 1.1 fold enrichment (6-mer frequency, TF over GST control) | binding signal [14]: 1 fold enrichment (6-mer frequency, TF over GST control) | binding signal [15]: 1.12 fold enrichment (6-mer frequency, TF over GST control) | binding signal [16]: 1.1 fold enrichment (6-mer frequency, TF over GST control) | binding signal [17]: 1.18 fold enrichment (6-mer frequency, TF over GST control) | binding signal [18]: 1.07 fold enrichment (6-mer frequency, TF over GST control)
